Test [1] can be described thus: qHTS for Inhibitors of Plasmodium falciparum (DD2) proliferation (AID 504314).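 Further: parasite DNA measured by SYBR Green fluorescence after red cell lysis.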 In short, it runs like this:
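SYBR Green growth assay: 72 h compound exposure of infected red cells (2.5% hematocrit, 0.3% parasitemia), then lysis and overnight dye staining, fluorescence 485/535 nm. Values scaled between DMSO and 0.29 uM artemisinin controls.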
Background: Quantitative high-throughput screening tests each substance at several concentrations.

The nature of test [2]: qHTS for Inhibitors of Plasmodium falciparum (GB4) proliferation (AID 504315). Further: nearly all actives have a fitted effect of over 50% in size. Further: potency means the concentration at half of the fitted maximal effect. In outline: (§1)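 Parasite growth measured as SYBR Green DNA fluorescence (ex 485, em 535 nm) after overnight lysis following 72 h culture at 37 °C, 0.3% parasitemia, 2.5% hematocrit. Values normalized against DMSO and 0.29 uM artemisinin controls, with plate-stack correction.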
Test [3] is described as follows: qHTS for Inhibitors of Plasmodium falciparum (CP250) proliferation (AID 504320). In short, it runs like this:
as §1

Test [4] is described as follows: qHTS for Inhibitors of Plasmodium falciparum (7G8) proliferation (AID 504316). Further: nearly all actives have a fitted effect of over 65% in size. Further: potency means the concentration at half of the fitted maximal effect. In short, it runs like this:
as §1

A short description of test [5]: qHTS for Inhibitors of Plasmodium falciparum (HB3) proliferation (AID 504318). Further: nearly all actives have a fitted effect of over 60% in size. In outline:
as §1

Inconclusive results are not listed. A number with no mark means an inactive call. Active and inactive are the calls of the source. The call rests on the fitted dose curve; in most records, active means well fitted curve in the direction sought with a large enough effect; inconclusive means small, poorly fitted or top-dose-only effect, or another doubt; inactive means no such curve, though single readings can be large; an effect the other way counts as inactive or inconclusive.

As to `C/C=C/C1=Cc2ccccc2C(CC(=O)OC)N1C(=O)OC` (stereo not given), the Potency result in test [1], in test [2] and in test [3] was “inactive” throughout.
Turning to `C=CCN1c2ccccc2[C@]23C[C@@H](C(=O)OC)N(C(=O)c4cc(C)oc4C)C2=NC(C(=O)OC)=C(C(=O)OC)[C@H]13`, the Potency entry in test [1], in test [2] and in test [3] was “inactive” throughout.
For the compound `C=CCN1c2ccccc2[C@]23C[C@@H](C(=O)OC)N(S(=O)(=O)c4cccs4)C2=NC(C(=O)OC)=C(C(=O)OC)[C@H]13`, the Potency entry in test [1], in test [2] and in test [3] was “inactive” throughout.
In the case of `COc1cccc([C@@H]2Oc3ccc(Br)cc3C(=O)[C@@H]2OC(=O)Nc2ccc(OC(F)F)cc2)c1`, the Potency entry in test [1], in test [2] and in test [3] was “inactive” in each case.
In the case of `CCCCC1=CC2=CC(=O)C(C)(OC(=O)CC)C(=O)C2=CN1CCc1ccccn1` (stereo not given), the Potency result in test [1], in test [4], in test [5] and in test [3] was “inactive” throughout.
For `C=C(C(C)=O)C(O)c1ccc2ccccc2c1` (stereo not given), the Potency entry in test [1], in test [2] and in test [3] was “inactive” each time.
On to `COC(=O)C1=C(C(=O)OC)[C@@H]2N(C)c3ccccc3[C@@]23C[C@@H](C(=O)OC)N(S(=O)(=O)c2ccc(OC)cc2)C3=N1`, for which the Potency entry in test [1], in test [2] and in test [3] was “inactive” throughout.
With `COC(=O)C1=C(C(=O)OC)[C@@H]2N(C)c3ccccc3[C@@]23C[C@@H](C(=O)OC)N(S(=O)(=O)c2ccc4c(c2)OCCN4C)C3=N1`, the Potency entry in test [1] and in test [3] was “inactive” throughout. In test [2], the Potency is 2390 nM (active).
Take `COC(=O)CCC(=O)OC1(C)C(=O)C=C2C=C(C3CC3)N(c3ccc(OC)cc3)C=C2C1=O` (stereo not given): the Potency result in test [1], in test [2] and in test [3] was “inactive” each time.
Turning to `Cc1ccc(S(=O)(=O)N2CCc3nc(-c4ccccc4)c4c(c3C2)CO[C@@H](C)C4)cc1`, the Potency result in test [1] and in test [4] was “inactive” in each case.
For the compound `CC#CCN1c2ccccc2[C@]23C[C@@H](C(=O)OC)N(C(=O)OCC)C2=NC(C(=O)OC)=C(C(=O)OC)[C@H]13`, the Potency entry in test [1], in test [2] and in test [3] was “inactive” each time.
Take `CC#CCN1c2ccccc2[C@]23CCC(=O)N(CCCOC(C)C)C2=NC(C(=O)OC)=C(C(=O)OC)[C@H]13`: the Potency entry in test [1], in test [2] and in test [3] was “inactive” each time.
In the case of `CCCCc1nc2c(c3c1C[C@H](C)OC3)CN(C(=O)Nc1cccc(C#N)c1)CC2`, the Potency entry in test [1] and in test [4] was “inactive” throughout.
Regarding `COC(=O)C1=C(C(=O)OC)[C@@H]2N(C)c3ccc(OC)cc3[C@@]23C[C@@H](C(=O)OC)N(S(=O)(=O)c2ccc([N+](=O)[O-])cc2)C3=N1`, the Potency entry in test [1] and in test [3] was “inactive” in each case. Also, the Potency in test [4] is 1510 nM (active).
Consider `COC(=O)CCC(=O)OC1(C)C(=O)C=C2C=C(C3CC3)N(CCc3ccccn3)C=C2C1=O` (stereo not given), for which the Potency entry in test [1] and in test [5] was “inactive” each time.
Turning to `CCOC(=O)CCCNC(=O)N1CCc2nc(-c3ccc(OC)cc3C)c3c(c2C1)CO[C@@H](c1ccccc1)C3`, the Potency result in test [1] and in test [3] was “inactive” each time. The Potency in test [4] is 1690 nM (active).
Regarding `COC(=O)C1=C(C(=O)OC)[C@@H]2N(C)c3ccc(OC)cc3[C@@]23C[C@@H](C(=O)OC)N(S(=O)(=O)c2ccc(C#N)cc2)C3=N1`, the Potency entry in test [1] and in test [3] was “inactive” each time. The Potency in test [4] was 1690 nM (active).
For `COC(=O)c1ccccc1S(=O)(=O)N1CCc2nc(-c3ccccc3)c3c(c2C1)CO[C@@H](C)C3`, the Potency result in test [1], in test [4] and in test [3] was “inactive” each time.
On to `CC1(OC(=O)C2CCCC2)C(=O)C=C2C=C(c3ccsc3)N(CCc3c[nH]c4ccccc34)C=C2C1=O` (stereo not given), for which the Potency entry in test [1], in test [4] and in test [3] was “inactive” in each case.
`CCCCC1=CC2=CC(=O)C(C)(OC(=O)CC)C(=O)C2=CN1CCOC` (stereo not given): the Potency entry in test [1], in test [4], in test [5] and in test [3] was “inactive” throughout.
`CCN1C(=O)N(C)[C@@H](c2ccccc2)C(C(C)=O)=C1C`: the Potency entry in test [1], in test [4] and in test [3] was “inactive” throughout.
With `COC(=O)CCC(=O)OC1(C)C(=O)C2=CN(C3CCCC3)C(c3ccc(OC)cc3)=CC2=C(Br)C1=O` (stereo not given), the Potency result in test [1], in test [4] and in test [3] was “inactive” each time.
As to `COc1ccc(-c2nc3c(c4c2C[C@H](c2ccccc2)OC4)CN(S(=O)(=O)c2ccc(C#N)cc2)CC3)c(C)c1`, the Potency entry in test [1] and in test [3] was “inactive” each time. The Potency in test [4] was 1510 nM (active).
With `COC(=O)N1C(C)=Cc2ccccc2C1C/C(C)=C/C(C)=O` (stereo not given), the Potency entry in test [1], in test [4], in test [5] and in test [3] was “inactive” each time.
Take `COC(=O)CC1c2ccccc2C=C(/C=C/c2ccc3c(c2)OCO3)N1C(=O)OC` (stereo not given): the Potency result in test [1], in test [5] and in test [3] was “inactive” in each case.
For the compound `COC(=O)C1=C(C)N(Cc2ccco2)C(=O)N[C@@H]1c1ccc(Br)cc1`, the Potency entry in test [1], in test [4], in test [5] and in test [3] was “inactive” throughout.
As for `COC(=O)N1C(/C=C/c2ccc3c(c2)OCO3)=Cc2ccccc2C1CC(C)=O` (stereo not given), the Potency result in test [1] and in test [3] was “inactive” each time. The Potency in test [4] was 2690 nM (active).
As to `COC(=O)C1=C(C(=O)OC)[C@@H]2Nc3ccccc3[C@@]23C[C@@H](C(=O)OC)N(C(=O)c2cc(C)oc2C)C3=N1`, the Potency result in test [1] and in test [3] was “inactive” throughout. In addition, in test [4], the Potency was 1690 nM (active).
Take `COC(=O)C1=C(C(=O)OC)[C@@H]2Nc3ccccc3[C@@]23C[C@@H](C(=O)OC)N(S(=O)(=O)c2c(C)noc2C)C3=N1`: the Potency entry in test [1], in test [4] and in test [3] was “inactive” each time.
As to `COC(=O)CCC(=O)OC1(C)C(=O)C2=CN(c3ccc(OC)cc3)C(c3ccc(OC)cc3)=CC2=C(Br)C1=O` (stereo not given), the Potency entry in test [1], in test [5] and in test [3] was “inactive” each time.
Regarding `CC(C)CN1C=C2C(=O)C(C)(OC(=O)CCc3ccccc3)C(=O)C=C2C=C1c1ccc(C#N)cc1` (stereo not given), the Potency entry in test [1], in test [4], in test [5] and in test [3] was “inactive” in each case.

The values above are taken from PubChem BioAssay (NCATS).
